HP1b binding inh – inhibitors of HP1-beta chromodomain binding to methylated histone tails; AlphaScreen HP1-beta / biotin-H3K9me3 peptide binding; P83916; 0.56% of 390,000 active; Potency, µM (titrated, usually from 114 µM), inactives show at the top dose activity change, negative = inhibition, usual class: inhibitors; also: potency is read from the fitted curve at half-maximal effect; nearly all actives have a fitted effect of over 70% in size
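AlphaScreen: HP1-beta (50 nM) preformed 30 min with biotin-H3(1-18)K9me3 peptide (50 nM) in PBS pH 7.4, 0.01% Tween-20. Compound added for 30 min at RT, then streptavidin donor/nickel chelate acceptor beads (10 ug/mL) for 30 min.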
Six1-Eya2 inh – blocks human Six1 binding to Eya2; 0.56% of 360,000 active; AlphaScreen GST-Six1/His-Eya2 binding, biochemical; hits give low values; activity change, % (concentration not given with the values); in the data active = activity change below about -65%; inconclusive = mostly about -30% to -63%; also: % is scaled to controls: 0 for no effect and ±100 for the full control effect
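Homogeneous AlphaScreen proximity assay pairing GST-Six1 with His-tagged Eya2 (added as 5X mix: 250 nM and 500 nM) in 50 mM Tris pH 8.0, 300 mM NaCl, 1 mM TCEP. Glutathione donor and nickel acceptor beads; 1 h, 37 °C, dark.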
G9a inh – G9a (human) methyltransferase inhibition | 8.8% of 350,000 active | Q96KQ7 | Potency, µM (top dose mostly 102 µM), for inactives: at the top dose activity, negative = inhibition, usual class: inhibitors | G9a H3K9 monomethylation, AlphaScreen, 2 h | AID 504332; also: potency is read from the fitted curve at half-maximal effect; % is scaled to controls: 0 for no effect and ±100 for the full control effect; nearly all actives have a fitted effect of over 75% in size
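Quantitative HTS format: methyltransferase activity on a biotin-tagged H3K9 peptide is measured by AlphaScreen, using a rabbit anti-monomethyl-H3K9 antibody with streptavidin donor and anti-IgG acceptor beads. Final levels are 20 nM enzyme, 500 nM peptide, 20 uM SAM; 2 h RT.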
JMJD2A Tudor inh – blocks the human JMJD2A Tudor domain | AlphaScreen JMJD2A-Tudor / H3K4me3 peptide binding | Potency, µM (series often up to 114 µM), without a hit: at the top dose activity change, negative = inhibition, usual class: inhibitors | 4.4% of 390,000 active; also: potency is read from the fitted curve at half-maximal effect; % is scaled to controls: 0 for no effect and ±100 for the full control effect; nearly all actives have a fitted effect of over 50% in size
BAZ2B inh – BAZ2B (human) inhibition. Q9UIF8. AlphaScreen BAZ2B-H3K14Ac peptide displacement. Potency, µM (top dose mostly 114 µM), for the others: top-dose activity change, negative = inhibition, usual class: inhibitors. 4.4% of 360,000 active; also: potency is read from the fitted curve at half-maximal effect; % is scaled to controls: 0 for no effect and ±100 for the full control effect; nearly all actives have a fitted effect of over 60% in size
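Compounds, titrated to a top concentration of 110 uM, were incubated 30 min at room temperature with preformed BAZ2B/acetyl-K14 H3 peptide complex (50 nM each). Proximity signal was measured by AlphaScreen after 20 min with beads.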
CtBP-E1A inh – CtBP/E1A binding inhibition. AlphaScreen GST-E1A/His-CtBP binding, 1536-well; hits give low values. activity change, % (no concentration beside the values). 0.49% of 340,000 active. AID 651724; in the data active = activity change below about -65%; inconclusive = mostly about -30% to -63%; also: % is scaled to controls: 0 for no effect and ±100 for the full control effect
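AlphaScreen with 125 nM GST-E1A and 125 nM His-CtBP (5X stocks) in Tris pH 8.0, 300 mM NaCl, BSA, Tween 20, TCEP. Compounds preincubated 2 h at 37 deg C, then glutathione donor/nickel acceptor beads added for 1 h at 37 deg C in dark.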
Numbers without * were called inactive; [ ] = dose if it differs, or a comment. Sampled rows, rich in hits. Any-hit rate of the full collection: about 10%. Unless noted, calls follow the shape of the dose curve; as a rule, active = well fitted inhibition curve with a large enough effect; inconclusive = small, poorly fitted or top-dose-only effect; inactive = no such curve, though single readings can be large or run the other way.

For CCOC(=O)Nc1cccnc1Sc1ccc(Cl)cc1 the results were HP1b binding inh 1.6%, Six1-Eya2 inh 18.0, JMJD2A Tudor inh 1.4% and CtBP-E1A inh 0.7.
CN(C)S(=O)(=O)c1cccc(-c2nnc(SCCNCCO)n2-c2ccc(F)cc2)c1 was read as HP1b binding inh 20.6%, Six1-Eya2 inh 20.9, G9a inh inconclusive, JMJD2A Tudor inh 50.1µM*, BAZ2B inh 79.4µM* and CtBP-E1A inh 0.0.
`CCOc1ccc(C(=O)NC(=S)Nc2ccccc2N2CCCCC2)cc1[N+](=O)[O-]` gave HP1b binding inh inconclusive, Six1-Eya2 inh -27.9, G9a inh 20.8%[59 µM], JMJD2A Tudor inh inconclusive, BAZ2B inh 22.6% and CtBP-E1A inh inconclusive.
Screening COc1cc(NC(=O)Cn2c(=O)n(-c3ccccc3)c(=O)c3c4c(sc32)CCCC4)cc(OC)c1 returned HP1b binding inh 28.3%, G9a inh 4.3%[59 µM], JMJD2A Tudor inh 3.4% and BAZ2B inh 0.9%.
`CC(=O)Nc1ccc(N(C(=O)Cn2nnc3ccccc32)C(C(=O)NCc2ccccc2)c2ccc(C)cc2)cc1` (centres undefined) gave HP1b binding inh 16.8%, G9a inh -2.9%[59 µM], JMJD2A Tudor inh -13.5% and BAZ2B inh -7.4%.
Screening c1ccc2[nH]c(CN3CCCCCC3)nc2c1 returned HP1b binding inh 25.1%, Six1-Eya2 inh -0.4, G9a inh 28.2µM*, JMJD2A Tudor inh -15.9%, BAZ2B inh -15.1% and CtBP-E1A inh 1.1.
`CCc1ccccc1NS(=O)(=O)c1cc(Br)cc2c1N(C(=O)C1CC1)CC2` gave HP1b binding inh 28.3%, G9a inh -2.1%[59 µM], JMJD2A Tudor inh -10.9% and BAZ2B inh 2.2%.
CCCc1nnc(NC(=O)CN2CCN(C)CC2)s1 was read as HP1b binding inh 34.5%, Six1-Eya2 inh 4.0, G9a inh inconclusive, JMJD2A Tudor inh -19.7%, BAZ2B inh 79.4µM* and CtBP-E1A inh 8.3.
Cc1cccc(NCc2n[nH]c(=S)n2-c2ccccc2)c1 was read as HP1b binding inh -23.9%, Six1-Eya2 inh 24.4, G9a inh inconclusive, JMJD2A Tudor inh -98.2% and BAZ2B inh inconclusive.
CCCCC(=O)Nc1cc([N+](=O)[O-])ccc1Cl was read as HP1b binding inh 18.7%, Six1-Eya2 inh -3.8, G9a inh 5.6%[59 µM], JMJD2A Tudor inh -3.4%, BAZ2B inh 7.9% and CtBP-E1A inh 12.7.
COc1ccccc1C(=O)/C=C/c1ccc(N2CCCCC2)c([N+](=O)[O-])c1 was read as HP1b binding inh 31.6µM*, Six1-Eya2 inh -2.3, G9a inh 12.6µM*, JMJD2A Tudor inh 8.91µM*, BAZ2B inh 6.31µM* and CtBP-E1A inh 0.0.
For CSc1ncc2c(n1)-c1ccccc1N(Cc1ccccc1)S2(=O)=O the results were HP1b binding inh 90.3%, G9a inh 38.2%[59 µM], JMJD2A Tudor inh 59.4% and BAZ2B inh 32.0%.
For Cc1nc2ccc(S(=O)(=O)NC(CC(C)C)C(=O)NCc3ccc(Cl)cc3)cc2s1 (centres undefined) the results were HP1b binding inh 12.3%, G9a inh 6.8%[59 µM], JMJD2A Tudor inh -13.1% and BAZ2B inh -2.8%.
For Cc1c(F)cccc1NS(=O)(=O)c1cccs1 the results were HP1b binding inh 39.7%, G9a inh -0.6%[59 µM], JMJD2A Tudor inh -10.6% and BAZ2B inh 6.2%.
For Cc1cccc(N2CCN(C(=O)CN3C(=O)COc4ccc(S(=O)(=O)N5CCCC5)cc43)CC2)c1C the results were HP1b binding inh 40.7%, G9a inh -15.9%[59 µM], JMJD2A Tudor inh -13.6% and BAZ2B inh -4.5%.
`COc1ccc2nc(N3CCCCC3)c(/C=C3\SC(=S)NC3=O)cc2c1` gave HP1b binding inh inconclusive, Six1-Eya2 inh -9.3, G9a inh 11.2µM*, JMJD2A Tudor inh 28.2µM*, BAZ2B inh 25.1µM* and CtBP-E1A inh 4.4.
For CCN(CC(=O)Nc1c(F)cccc1F)C(=O)c1cc([N+](=O)[O-])ccc1N1CCCCC1 the results were HP1b binding inh 9.2%, Six1-Eya2 inh -2.3, G9a inh 14.1µM*, JMJD2A Tudor inh -20.3%, BAZ2B inh -6.7% and CtBP-E1A inh 4.2.
`COc1ccc(OCCn2nnc3sc4c(c3c2=O)CCC(C(C)(C)C)C4)cc1` (centres undefined) gave HP1b binding inh 72.1%, G9a inh 38.7%[59 µM], JMJD2A Tudor inh -20.8% and BAZ2B inh 3.8%.
Screening CCOc1ccc(CCNC(=O)CCN2N=C(c3ccc(OC)cc3)CCC2=O)cc1OCC returned HP1b binding inh 38.4%, G9a inh -7.6%[59 µM], JMJD2A Tudor inh -14.1% and BAZ2B inh -3.3%.
For Cc1nc2ccc(N=NC3=C(O)CCCC3=O)cc2s1 the results were HP1b binding inh 30.0%, Six1-Eya2 inh -8.7, G9a inh 39.8µM*, JMJD2A Tudor inh inconclusive, BAZ2B inh -33.7%[57.1 µM] and CtBP-E1A inh -2.7.
For O=C(O)c1ccc(Cl)c(S(=O)(=O)NC(Cc2c[nH]c3ccccc23)C(=O)O)c1 (centres undefined) the results were HP1b binding inh 5.9%, Six1-Eya2 inh 1.2, G9a inh inconclusive, JMJD2A Tudor inh -33.8% and BAZ2B inh -15.3%.
For COc1ccc(C(NCC(=O)Nc2c(C)cccc2C)c2ccccc2)cc1 (centres undefined) the results were HP1b binding inh 28.2µM*, Six1-Eya2 inh -1.6, G9a inh inconclusive, JMJD2A Tudor inh 20µM*, BAZ2B inh 31.6µM* and CtBP-E1A inh 24.1.
Cc1cc(/C=C2/C(=O)N(C)C(=S)N2C)ccc1N1CCCC1 was read as HP1b binding inh 35.5µM*, Six1-Eya2 inh inconclusive, G9a inh 8.91µM*, JMJD2A Tudor inh 14.1µM*, BAZ2B inh 14.1µM* and CtBP-E1A inh inconclusive.
For CC(C)NC(=O)C1CCN(Cc2cccc(Oc3ccccc3)c2)CC1 the results were HP1b binding inh inconclusive, Six1-Eya2 inh -0.4, JMJD2A Tudor inh 22.4µM*, BAZ2B inh inconclusive and CtBP-E1A inh 1.5.
For CN1CCN(CC(=O)Nc2nnc(-c3cccs3)s2)CC1 the results were HP1b binding inh 4.2%, Six1-Eya2 inh 8.2, G9a inh inconclusive, JMJD2A Tudor inh 11.2µM*, BAZ2B inh -4.0% and CtBP-E1A inh 1.1.
O=C(Nc1cccc2nsnc12)c1ccc(-c2ccc(Br)cc2)o1 was read as HP1b binding inh 15.1%, Six1-Eya2 inh -15.1, G9a inh 39.8µM*, JMJD2A Tudor inh 2.7%, BAZ2B inh -31.6% and CtBP-E1A inh -0.7.
Screening CCc1ccc(-c2nc(SCC(=O)NC3CC3)n[nH]2)cc1 returned HP1b binding inh 2.4%, Six1-Eya2 inh 5.9, G9a inh 44.7µM*, JMJD2A Tudor inh -6.2%, BAZ2B inh 10.5% and CtBP-E1A inh 3.1.
